Screening data deposited in PubChem BioAssay by National Center for Advancing Translational Sciences (NCATS).
Vaccinia mCherry – vaccinia inhibition (mCherry reporter) | Vaccinia virus mCherry reporter infection, fluorescence | Potency, µM (titrated, usually from 36.5 µM), most hits filed as inhibitors | actives 0.63% (n = 310,000) | AID 720579; calls by dose curve; tested in A549 cells; also: nearly all actives have a fitted effect of over 35% in size
VACV Venus inh – inhibitors of vaccinia virus (Venus reporter). Vaccinia virus Venus reporter expression, fluorescence. Potency, µM (series often up to 36.5 µM), most hits filed as inhibitors. actives 0.46% (n = 330,000); calls by dose curve; tested in A549 cells; also: nearly all actives have a fitted effect of over 30% in size
FMDV inh – foot and mouth disease virus antiviral activity. Potency, µM (titrated, usually from 57.9 µM), most hits filed as inhibitors. actives 1.2% (n = 410,000). FMDV antiviral cell-based qHTS; calls by dose curve; tested in HEK293T cells; also: read-out not given here; nearly all actives have a fitted effect of over 45% in size
HCMV inh – blocks human cytomegalovirus replication; HFF cells, HCMV-luciferase reporter, 72 h; active compounds read low; activity change, negative = inhibition, % at 57.5 µM; actives 4.5% (n = 410,000); AID 1259415; in the data active = activity change below about -60%; inconclusive = no clear call, values can overlap the other calls; inactive = above about -39%
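Steps: HFFs plated, 16 h 37C; compounds added; HCMV-luciferase added to MOI 1 PFU/cell; 72 h 37C; OneGlo reagent, 5 min room temperature; luminescence read, normalized to controls.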
LASV entry inh – inhibitors of Lassa virus binding or cell entry; Lassa virus pseudotype entry inhibition, cell reporter; Potency, µM (series often up to 37.9 µM), usual class: inhibitors; actives 1.2% (n = 300,000); calls by dose curve; tested in HEK293 cells; also: nearly all actives have a fitted effect of over 50% in size
Marburg entry inh – inhibitors of Marburg virus binding or cell entry. Marburg virus pseudotyped entry inhibition, cell reporter. Potency, µM (highest dose often 37.8 µM), most hits filed as inhibitors. actives 1.8% (n = 300,000); calls by dose curve; tested in HEK293 cells
Of the large screens only hits and unclear results are named; the others gave an inactive call; ! = a repeat was not active. An excerpt weighted towards active compounds, which were near 6.5% of everything screened.

Cc1ccc(/C=N/Nc2nc(N3CCCCC3)nc(N3CCCCC3)n2)o1	LASV entry inh inconclusive
CCOc1ccc(N(C)C(=O)CCc2nnc3ccc(N4CCOCC4)nn23)cc1	none (no result: LASV entry inh, Marburg entry inh)
Cc1ccc(-c2cn3cccc(C)c3n2)cc1NS(=O)(=O)c1ccccc1	HCMV inh -85.2
Cc1ccc(S(=O)(=O)N2CCCCC2)cc1NC(=O)COC(=O)c1ccccc1F	none
Cc1cccc(OCc2cc(=O)n3c(-c4ccccc4)csc3n2)c1C	HCMV inh -103, Marburg entry inh inconclusive
O=C1N/C(=N\c2ccccn2)SC1Cc1ccccc1Cl (centres undefined)	none (no result: Vaccinia mCherry, VACV Venus inh, LASV entry inh, Marburg entry inh)
O=C(O)c1ccc(N/N=C/c2ccc(OC(=O)c3ccccc3Cl)cc2)cc1	FMDV inh 12.6µM, HCMV inh -67.6, LASV entry inh 0.708µM, Marburg entry inh inconclusive
COc1ccc(C(=O)N/N=C(/C)c2cccc(NC(=O)c3ccccc3F)c2)cc1	none
CC1CCN(S(=O)(=O)c2ccc3[nH]ccc3c2)CC1	HCMV inh -94 (no result: Marburg entry inh)
CCOC(=O)C1=C(NC(=S)NC(=O)c2ccccc2)c2ccccc2CC1C(C)C (centres undefined)	Vaccinia mCherry inconclusive, HCMV inh -77, LASV entry inh 0.89µM, Marburg entry inh 0.79µM
COc1ccc(F)cc1C(=O)C1CCCN(Cc2cnc(C)s2)C1 (centres undefined)	none (no result: Vaccinia mCherry, VACV Venus inh, LASV entry inh, Marburg entry inh)
O=C(c1n[nH]c2c1CCCC2)N1CCOc2ccc(C(O)C3CCCCC3)cc2C1 (centres undefined)	none (no result: HCMV inh, LASV entry inh, Marburg entry inh)
Cc1ccc(S(=O)(=O)N(CC(=O)N2CCCCCC2)c2ccccc2F)cc1	HCMV inh -62, LASV entry inh 10µM
CCN(Cc1ccccc1)S(=O)(=O)c1ccc(C(=O)N(CCCN(C)C)c2nc3c(C)c(C)ccc3s2)cc1	Vaccinia mCherry 11µM, VACV Venus inh inconclusive, LASV entry inh 2.8µM, Marburg entry inh 6.3µM
Cc1cccc(C)c1NC(=O)CSc1ncc2c(n1)-c1ccc(Cl)cc1N(Cc1ccccc1)S2(=O)=O	HCMV inh -99 (no result: Marburg entry inh)
CCc1c(C2(O)CCCCC2)[nH]c2ccc(C(F)(F)F)cc12	VACV Venus inh inconclusive, FMDV inh 39.8µM (no result: LASV entry inh, Marburg entry inh)
COc1cc2c(=O)c(C(=O)c3ccc(C)c(C)c3)cn(Cc3ccccc3F)c2cc1OC	FMDV inh inconclusive, HCMV inh -71.7, LASV entry inh inconclusive, Marburg entry inh inconclusive
CSc1ccc(CNc2cccc3ccccc23)cc1	HCMV inh -64, LASV entry inh inconclusive, Marburg entry inh inconclusive (no result: FMDV inh)
COC(=O)[C@@H]1CCCN1C(=O)c1c(OC)cc(=O)n2c1CCN(Cc1ccc3c(c1)CCO3)CC2	none (no result: HCMV inh, LASV entry inh, Marburg entry inh)
O=C(CSc1nnc(-c2ccc(O)cc2)n1Cc1ccccc1)NNC(=O)c1ccc(Br)cc1	HCMV inh -67.8
CCOC(=O)c1c(NC(C)=O)c2c3c(sc2n1Cc1cccc(Cl)c1)CCCC3	HCMV inh -83.6, Marburg entry inh inconclusive (no result: LASV entry inh)
COc1ccc(-n2nnnc2S(=O)(=O)Cc2ccc(C(=O)O)cc2)cc1	FMDV inh 28µM, Marburg entry inh inconclusive (no result: Vaccinia mCherry, VACV Venus inh)
O=C1N(Cc2cccc(Cl)c2)C[C@@H]2C[C@@H](c3cccn3-c3cccnc3)N3CCC[C@@]123	FMDV inh inconclusive, HCMV inh -86.0, LASV entry inh inconclusive, Marburg entry inh 12.6µM
CCN(Cc1ccccc1)C(=O)c1cc2ccc3cccnc3c2[nH]1	Vaccinia mCherry inconclusive, LASV entry inh inconclusive (no result: Marburg entry inh)
Cn1c(=O)c(C#N)c(-c2ccc(F)cc2)c2cc(C(=O)c3cc(Cl)cc(Cl)c3O)cnc21	FMDV inh inconclusive, HCMV inh -61.3 (no result: Vaccinia mCherry, VACV Venus inh, LASV entry inh, Marburg entry inh)
COc1cc(C(=O)OC2CCOC2=O)cc(Cl)c1OC (centres undefined)	none
CSC[C@H]1CN(c2ccc(Br)cc2)C(=O)[C@H]1CC(=O)Nc1ccccc1	none (no result: Vaccinia mCherry, VACV Venus inh, FMDV inh, HCMV inh, Marburg entry inh)
N/C(=N\N=Cc1ccc2c(c1)OCO2)NN=Cc1ccc2c(c1)OCO2	HCMV inh -73.5, Marburg entry inh inconclusive
O=[N+]([O-])c1ccccc1-c1cc(-c2ccccc2Br)no1	none (no result: Vaccinia mCherry, VACV Venus inh, FMDV inh, LASV entry inh, Marburg entry inh)
COc1ccc(C(=O)N2CCN(c3nc4c(OC)cccc4s3)CC2)cc1OC	VACV Venus inh inconclusive, FMDV inh inconclusive, HCMV inh -84, LASV entry inh inconclusive (no result: Marburg entry inh)
Cc1ccc(C(=O)NCCc2ccc(S(N)(=O)=O)cc2)cc1-n1cnc2cccnc21	HCMV inh inconclusive (no result: Marburg entry inh)
O=C(NC1CCCCC1)C1CCCN(S(=O)(=O)c2ccc(F)cc2)C1 (centres undefined)	HCMV inh -81.2
CCOc1ccccc1C(=O)Nc1ccc2nc(N(CC)CC)cc(C)c2c1	Marburg entry inh inconclusive
CCc1ccc(NC(=O)[C@H](C)NC(=O)C2CCN(C(=O)[C@@H](NC(=O)OC(C)(C)C)C(C)C)CC2)cc1	HCMV inh -70.7 (no result: Vaccinia mCherry, VACV Venus inh, LASV entry inh)
COC(=O)c1ccc(NC(=O)CC2C(=O)N(c3ccccc3)C(=O)N2Cc2cccs2)cc1 (centres undefined)	none (no result: Marburg entry inh)
COc1ccc(/C(C)=N/OCC(=O)N=Nc2c(O)[nH]c3ccc(Br)cc23)cc1	FMDV inh 40µM, Marburg entry inh inconclusive
Cc1cccc(NC(=O)C(c2ccccc2Cl)N2CCOCC2)c1 (centres undefined)	none
Cn1c(SCc2ccccc2)nnc1C1CCCN(Cc2cccc3ncccc23)C1 (centres undefined)	none (no result: HCMV inh, LASV entry inh, Marburg entry inh)
O=C(N/N=C/c1cccnc1)c1cc(-c2ccccc2)nc2ccccc12	Marburg entry inh 4µM
COc1ccc([N+](=O)[O-])cc1NC(=O)Nc1cccc(Cl)c1	FMDV inh inconclusive, HCMV inh -62
COc1ccc(C(=O)CCc2ccc(OC)c(OC)c2)cc1	HCMV inh -80.4, Marburg entry inh inconclusive
Cc1ccc(-c2cc3c(N=O)c4ccccc4c-3n[nH]2)cc1	HCMV inh -93.6
Cc1noc(C)c1C(=O)NCc1ccccc1Br	none
CN(C)CCCN(C(=O)c1ccc(S(=O)(=O)N(C)C)cc1)c1nc2cc3c(cc2s1)OCO3	Marburg entry inh inconclusive
CCN(CC)S(=O)(=O)c1ccc(N/N=C(\C)c2ccncc2)nc1	Marburg entry inh inconclusive
O=C(NC(=S)Nc1ccc(Cc2ccncc2)cc1)c1ccccc1F	HCMV inh -99, Marburg entry inh inconclusive
O=C(NCc1ccc(F)cc1)C(c1ccc(F)cc1)N(C(=O)c1csnn1)C1CC1 (centres undefined)	Marburg entry inh inconclusive
Cc1cccc(Sc2ccc([N+](=O)[O-])cc2[N+](=O)[O-])n1	FMDV inh inconclusive, HCMV inh -72.1
CCN(CC)c1ccc2nc3ccccc3[n+](CC)c2c1	VACV Venus inh inconclusive, FMDV inh 7.9µM, LASV entry inh inconclusive, Marburg entry inh inconclusive (no result: HCMV inh)
O=C(/C=C/c1cccnc1)c1ccc([N+](=O)[O-])cc1	Vaccinia mCherry inconclusive, LASV entry inh inconclusive, Marburg entry inh inconclusive
O=C(NCCSCc1ccco1)c1ccc(CN2CCOCC2)cc1	LASV entry inh inconclusive (no result: FMDV inh)
CCc1ccc(Nc2ncnc3nc[nH]c23)cc1	LASV entry inh inconclusive, Marburg entry inh inconclusive
CCCCN1CCc2c([nH]c3ccccc23)C1=O	Marburg entry inh inconclusive (no result: Vaccinia mCherry)
